Inconclusive results are not listed. Unmarked numbers belong to inactive results. Active and inactive are the calls of the source. Unless noted, calls come from the whole dose curve; as a rule, active = well fitted cell-killing curve with a large enough effect in the repeat runs; inconclusive = weak or mixed curves, or effect the other way; inactive = flat fitted curve, though single readings scatter.
% is set by controls: 0 for no effect and ±100 for the full control effect; potency is the fitted concentration of half-maximal effect.

Estrogen receptor beta (Homo sapiens), sequence (Q92731 whole entry, looked up): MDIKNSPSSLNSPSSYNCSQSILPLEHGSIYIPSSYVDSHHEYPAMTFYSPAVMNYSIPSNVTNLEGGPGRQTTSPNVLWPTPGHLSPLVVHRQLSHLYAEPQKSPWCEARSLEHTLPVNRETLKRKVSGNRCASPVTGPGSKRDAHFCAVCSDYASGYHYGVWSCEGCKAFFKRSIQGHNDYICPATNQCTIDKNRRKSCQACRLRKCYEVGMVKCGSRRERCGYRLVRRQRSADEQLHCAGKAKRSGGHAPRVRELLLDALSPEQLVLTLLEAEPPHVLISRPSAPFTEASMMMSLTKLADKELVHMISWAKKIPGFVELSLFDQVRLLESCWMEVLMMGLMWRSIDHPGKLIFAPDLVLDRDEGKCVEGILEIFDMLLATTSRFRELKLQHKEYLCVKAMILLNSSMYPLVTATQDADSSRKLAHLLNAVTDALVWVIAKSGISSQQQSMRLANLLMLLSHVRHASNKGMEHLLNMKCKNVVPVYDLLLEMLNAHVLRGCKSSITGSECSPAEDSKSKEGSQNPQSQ

The first assay deals with Estrogen receptor beta (Homo sapiens) (UniProt Q92731). The experiment in a line: qHTS assay to identify small molecule antagonists of the estrogen receptor beta (ER-beta) signaling pathway (AID 1259378; active = well fitted inhibition curve with a large enough effect in the signal ratio in the repeat runs, not every such curve was filed as active; the % refers to the signal ratio). The conditions noted are these: ER-beta-UAS-bla HEK293T, beta-lactamase FRET ratio, 16 h; series mostly up to 92.4 µM; activity, negative = inhibition: at the top concentration. An outline of the steps:
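ER-beta-UAS-bla HEK293T (GripTite) cells in 2% charcoal-stripped FBS medium were preincubated 6 hr at 37C, dosed with compound, then stimulated with 1 nM E2 (final) for 16 hr; beta-lactamase reporter read by B/G FRET fluorescence after 2 hr substrate loading.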
On the technique in general: Quantitative high-throughput screening tests each substance at several concentrations.
In the case of `CO[C@@H]1[C@@H](O[C@@H]2O[C@H](C)[C@@H](O[C@H]3C[C@@](C)(O)[C@@H](O)[C@H](C)O3)[C@H](N(C)C)[C@H]2O)[C@@H](CC=O)C[C@@H](C)[C@@H](O[C@@H]2CC[C@H](N(C)C)[C@@H](C)O2)/C=C/C=C/C[C@@H](C)OC(=O)C[C@H]1OC(C)=O`, the “activity, negative = inhibition” value was -16.9% [at 42.5 µM]. `C=C[Si](OCC)(OCC)OCC`: the “activity, negative = inhibition” value was 2.5%. Same read-out and setting: the same measure for `O=c1c2ccccc2oc2ccccc12`: 14.5%; for `CCCCCCCCCCCCCCCCCCCl`: 21.3% [at 8.39 µM]; for `CC(=O)Nc1cccc(N)c1`: 1.04%. On the same count and under the same terms, the figure for `Clc1nc2ccccc2nc1Cl` is 0.371%. On to `CC(=O)c1ccc(Cl)c(Cl)c1Cl`, for which the “activity, negative = inhibition” value is 9.84%. Same read-out and setting: the same measure for `CCCc1nc(C)c2c(=O)[nH]c(-c3cc(S(=O)(=O)N4CCN(CC)CC4)ccc3OCC)nn12`: 6.2% [at 42.5 µM]. For `CC(Cc1ccccc1)(NC(=O)CN)c1ccccc1` (stereo not drawn), the “activity, negative = inhibition” value is -7.64% [at 42.5 µM]. The same measure, in the same setting: the same measure for `O=C(c1ccco1)N1CCNCC1`: 15.2% [at 42.5 µM]. The same measure, in the same setting: the same measure for `CCOc1ccccc1O`: 19.4%. As for `CCC(CC)C(=O)O`, the “activity, negative = inhibition” value was 12%.

For `OCCCO`, the “activity, negative = inhibition” value was 14.1%. Regarding `CC/C=C/CCO`, the “activity, negative = inhibition” value was 4.79%. In the case of `COc1cccc([C@H](O)C2CCN(CCc3ccc(F)cc3)CC2)c1OC`, the “activity, negative = inhibition” value is 13.7%. Turning to `O=C(Cl)c1cc(Cl)cc(Cl)c1`, the “activity, negative = inhibition” value is 13.5%. As for `O=C(Nc1ccc2c(c1)Cc1ccccc1-2)C(F)(F)F`, the “activity, negative = inhibition” value was -8.57%. In the case of `O=c1[nH]nc(-c2ccc([N+](=O)[O-])o2)o1`, the “activity, negative = inhibition” value was 6.64%. The same measure, in the same setting: the same measure for `COc1ccnc2c1CCCCC2S(=O)c1nc2ccccc2[nH]1` (stereo not drawn): -15.1% [at 42.5 µM]; for `CCOCCn1c(N2CCCN(C)CC2)nc2ccccc21`: 1.98% [at 42.5 µM]. In the case of `CC1=C(C)C(=O)C(CCCCC#CCCCC#CCO)=C(C)C1=O`, the Potency is 21.1 µM (active). For the molecule `C(/C=C/C=C/Nc1ccccc1)=Nc1ccccc1`, the “activity, negative = inhibition” value was -0.81%.

Tested on in another assay: not listed separately
As to the kind of experiment: qHTS assay to identify small molecule agonists of the androgen receptor (AR) signaling pathway in the presence of an antagonist - cell viability counter screen (AID 1259379).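 For activity change, negative = cytotoxicity: MDA-kb2 human breast cancer cells carrying an MMTV luciferase reporter.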 Note: nearly all actives have a fitted effect of over 25% in size. The conditions noted are these: MDA-kb2 viability, CellTiter-Fluor, 16 h; series mostly up to 92.4 µM; activity change, negative = cytotoxicity: at the top concentration. An outline of the steps:
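Fluorescence from CellTiter-Fluor, added after 15 hr and read 1 hr later, gave cell viability. Cells were MDA-kb2 exposed to compounds (15 concentrations) in the presence of 3.0uM nilutamide at 37C, 0% CO2.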
For `CO[C@@H]1[C@@H](O[C@@H]2O[C@H](C)[C@@H](O[C@H]3C[C@@](C)(O)[C@@H](O)[C@H](C)O3)[C@H](N(C)C)[C@H]2O)[C@@H](CC=O)C[C@@H](C)[C@@H](O[C@@H]2CC[C@H](N(C)C)[C@@H](C)O2)/C=C/C=C/C[C@@H](C)OC(=O)C[C@H]1OC(C)=O`, the “activity change, negative = cytotoxicity” value was 3.29% [at 42.5 µM]. Still for that read-out and setting: the figure for `Oc1ccc(CCNCCCCCCNCCc2ccccc2)cc1O` is -10.2% [at 42.5 µM]; for `C=C[Si](OCC)(OCC)OCC` it is 0.28%. For `Cc1cc(C)n(CO)n1`, the “activity change, negative = cytotoxicity” value is 3.73%. Still for that read-out and setting: the same measure for `O=c1c2ccccc2oc2ccccc12`: -0.725%. With `CCCCCCCCCCCCCCCCCCCl`, the activity change, negative = cytotoxicity is 1.57% [at 8.39 µM].

Regarding `CC(=O)Nc1cccc(N)c1`, the “activity change, negative = cytotoxicity” value is 0.302%. On to `Cc1ccc(NC=O)c(C)c1`, for which the “activity change, negative = cytotoxicity” value was 1.93%.

As for `Clc1nc2ccccc2nc1Cl`, the Potency is 24.6 µM (active). Still for that read-out and setting: the figure for `CC(=O)Oc1cccc2c1C(=O)c1c(OC(C)=O)cc(C(=O)O)cc1C2=O` is 26.6 µM (active). For `CC(=O)c1ccc(Cl)c(Cl)c1Cl`, the “activity change, negative = cytotoxicity” value was -1.12%. In the case of `CCCCCCCCCC(C)C=O` (stereo not drawn), the “activity change, negative = cytotoxicity” value is 0.754%.

With `Cc1nc2sccn2c(=O)c1CCN1CCC(=C(c2ccc(F)cc2)c2ccc(F)cc2)CC1`, the “activity change, negative = cytotoxicity” value was -9.59% [at 42.5 µM]. The same measure, in the same setting: the figure for `CC(Cc1ccccc1)(NC(=O)CN)c1ccccc1` (stereo not drawn) is 0.909% [at 42.5 µM]. On the same count and under the same terms, the same measure for `O=C(c1ccco1)N1CCNCC1`: -1.6% [at 42.5 µM]. Same read-out and setting: the same measure for `CC(COc1ccccc1)NC(C)C(O)c1ccc(O)cc1` (stereo not drawn): -0.381% [at 42.5 µM]; for `CCc1cnc(C(=O)O)c(C(=O)O)c1`: 0.984%; for `O=S(=O)(O)c1cc(Cl)c(Cl)cc1Cl`: 0.198%. As for `O=C(N[C@@H](Cc1ccccc1)[C@@H](O)C(=O)N1C[C@@H](O)[C@@H](O)C1)c1cc2cc(Cl)ccc2[nH]1`, the “activity change, negative = cytotoxicity” value was -3.84%.

As for `CCC(CC)C(=O)O`, the “activity change, negative = cytotoxicity” value is -1.13%. Same read-out and setting: the same measure for `CC[C@H](NC(C)C)[C@H](O)c1ccc(O)c2[nH]c(=O)ccc12`: 0.428% [at 42.5 µM]; for `CCCCCCC/C=C/C=O`: 4.58%. Consider `OCCCO`, for which the “activity change, negative = cytotoxicity” value was 0.208%. Turning to `CC/C=C/CCO`, the “activity change, negative = cytotoxicity” value was -1.15%.

With `N#Cc1ccc(CC(=O)c2cccc(C(F)(F)F)c2)cc1`, the “activity change, negative = cytotoxicity” value was -0.377%. On the same count and under the same terms, the figure for `O=C(Cl)c1cc(Cl)cc(Cl)c1` is 2.77%; for `O=C(Nc1ccc2c(c1)Cc1ccccc1-2)C(F)(F)F` it is -4.91%.

Consider `O=c1[nH]nc(-c2ccc([N+](=O)[O-])o2)o1`, for which the Potency is 54.5 µM (active). As to `COc1ccnc2c1CCCCC2S(=O)c1nc2ccccc2[nH]1` (stereo not drawn), the “activity change, negative = cytotoxicity” value is -8.32% [at 42.5 µM]. Still for that read-out and setting: the figure for `OCCOc1cccc(OCCO)c1` is -2.47%; for `C(/C=C/C=C/Nc1ccccc1)=Nc1ccccc1` it is -4.87%.

The values above are taken from PubChem BioAssay (Tox21).
